In the supplement of paper PMC11732987, “Enantioselective OTUD7B fragment discovery through chemoproteomics screening and high-throughput optimisation” (Communications Chemistry, 2025):
Values without a mark were called inactive.

Experiments:
Test in all cases: log2 ratio of Biotin-Ahx-Ub-VS probe labelling (fragment/DMSO); higher = less target engagement (more negative = stronger competition), active = hit call of the paper (q ≤ 0.05, log2 ratio ≤ -1)
Details in all cases: compound concentration: 200 uM; treatment time: 3 h
USP19 = target: T1, USP19 (UniProt O94966)
T1 sequence (whole entry): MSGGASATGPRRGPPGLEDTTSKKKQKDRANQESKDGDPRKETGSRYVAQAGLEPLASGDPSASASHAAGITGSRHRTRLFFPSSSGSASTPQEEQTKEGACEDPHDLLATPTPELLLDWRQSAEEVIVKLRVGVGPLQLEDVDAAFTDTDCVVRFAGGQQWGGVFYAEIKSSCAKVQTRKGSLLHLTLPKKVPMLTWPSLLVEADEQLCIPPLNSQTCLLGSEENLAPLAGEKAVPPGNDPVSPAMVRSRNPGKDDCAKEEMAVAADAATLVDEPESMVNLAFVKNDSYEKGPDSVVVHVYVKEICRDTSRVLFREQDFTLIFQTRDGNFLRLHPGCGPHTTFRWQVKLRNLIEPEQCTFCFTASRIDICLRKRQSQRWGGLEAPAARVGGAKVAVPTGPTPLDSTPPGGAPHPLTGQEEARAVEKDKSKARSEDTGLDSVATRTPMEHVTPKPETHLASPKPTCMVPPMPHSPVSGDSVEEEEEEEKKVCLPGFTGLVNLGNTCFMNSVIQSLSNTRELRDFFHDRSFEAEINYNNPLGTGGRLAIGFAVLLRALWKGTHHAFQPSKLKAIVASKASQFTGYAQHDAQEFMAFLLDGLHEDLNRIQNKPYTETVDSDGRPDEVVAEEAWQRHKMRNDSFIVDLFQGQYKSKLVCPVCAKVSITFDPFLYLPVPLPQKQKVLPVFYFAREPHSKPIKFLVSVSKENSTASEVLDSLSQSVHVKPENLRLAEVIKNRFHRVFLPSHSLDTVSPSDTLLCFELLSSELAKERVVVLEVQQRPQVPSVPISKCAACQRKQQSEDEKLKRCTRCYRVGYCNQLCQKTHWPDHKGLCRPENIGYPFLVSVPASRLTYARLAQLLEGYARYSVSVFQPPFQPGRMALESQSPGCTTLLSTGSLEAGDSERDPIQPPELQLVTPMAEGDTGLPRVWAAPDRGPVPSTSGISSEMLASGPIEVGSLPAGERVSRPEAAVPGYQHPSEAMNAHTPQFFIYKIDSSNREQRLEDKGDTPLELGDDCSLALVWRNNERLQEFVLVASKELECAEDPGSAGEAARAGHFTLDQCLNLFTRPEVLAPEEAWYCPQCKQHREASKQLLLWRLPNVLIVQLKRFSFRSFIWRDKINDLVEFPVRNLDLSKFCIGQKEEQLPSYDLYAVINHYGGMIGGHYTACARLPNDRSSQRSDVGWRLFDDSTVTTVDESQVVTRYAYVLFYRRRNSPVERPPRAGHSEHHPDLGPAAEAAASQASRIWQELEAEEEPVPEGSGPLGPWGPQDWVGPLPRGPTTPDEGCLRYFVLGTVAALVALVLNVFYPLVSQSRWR
Procedure, shortened: (§1)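 HEK293T lysate in Tris/CHAPS/IGEPAL buffer with protease inhibitors (495 µg per sample) was given fragment at 200 µM or vehicle for 3 h, in triplicate. It then received Biotin-Ahx-Ub-VS at 0.5 µM final for 1 h. Labelled DUBs were NeutrAvidin-enriched, digested with LysC and trypsin, and run by diaPASEF LC-MS/MS. Values are average log2 fragment/vehicle ratios by unpaired t-test on global-median-normalised Spectronaut quantities of proteins with ≥2 unique peptides.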

USP22 = target: T2, USP22 (UniProt Q9UPT9)
T2 sequence (whole entry): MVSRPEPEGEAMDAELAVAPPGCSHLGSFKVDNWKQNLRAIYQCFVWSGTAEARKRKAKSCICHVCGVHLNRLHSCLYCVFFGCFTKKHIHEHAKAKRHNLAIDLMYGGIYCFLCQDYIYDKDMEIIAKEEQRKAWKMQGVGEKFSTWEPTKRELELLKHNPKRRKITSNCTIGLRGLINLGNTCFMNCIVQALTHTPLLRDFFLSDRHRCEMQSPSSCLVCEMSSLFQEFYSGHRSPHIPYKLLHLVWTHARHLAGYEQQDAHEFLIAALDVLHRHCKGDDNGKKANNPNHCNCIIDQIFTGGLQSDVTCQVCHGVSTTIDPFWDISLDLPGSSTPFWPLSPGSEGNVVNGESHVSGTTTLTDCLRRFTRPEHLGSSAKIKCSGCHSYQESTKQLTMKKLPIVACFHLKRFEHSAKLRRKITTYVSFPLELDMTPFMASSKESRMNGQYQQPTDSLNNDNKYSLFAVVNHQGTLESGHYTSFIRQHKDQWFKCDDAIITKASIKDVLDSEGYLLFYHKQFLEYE
Procedure, shortened: as §1

USP24 = USP24 (UniProt Q9UPU5)
Procedure, shortened: as §1

USP25 = target: T3, USP25 (UniProt Q9UHP3)
T3 sequence (whole entry): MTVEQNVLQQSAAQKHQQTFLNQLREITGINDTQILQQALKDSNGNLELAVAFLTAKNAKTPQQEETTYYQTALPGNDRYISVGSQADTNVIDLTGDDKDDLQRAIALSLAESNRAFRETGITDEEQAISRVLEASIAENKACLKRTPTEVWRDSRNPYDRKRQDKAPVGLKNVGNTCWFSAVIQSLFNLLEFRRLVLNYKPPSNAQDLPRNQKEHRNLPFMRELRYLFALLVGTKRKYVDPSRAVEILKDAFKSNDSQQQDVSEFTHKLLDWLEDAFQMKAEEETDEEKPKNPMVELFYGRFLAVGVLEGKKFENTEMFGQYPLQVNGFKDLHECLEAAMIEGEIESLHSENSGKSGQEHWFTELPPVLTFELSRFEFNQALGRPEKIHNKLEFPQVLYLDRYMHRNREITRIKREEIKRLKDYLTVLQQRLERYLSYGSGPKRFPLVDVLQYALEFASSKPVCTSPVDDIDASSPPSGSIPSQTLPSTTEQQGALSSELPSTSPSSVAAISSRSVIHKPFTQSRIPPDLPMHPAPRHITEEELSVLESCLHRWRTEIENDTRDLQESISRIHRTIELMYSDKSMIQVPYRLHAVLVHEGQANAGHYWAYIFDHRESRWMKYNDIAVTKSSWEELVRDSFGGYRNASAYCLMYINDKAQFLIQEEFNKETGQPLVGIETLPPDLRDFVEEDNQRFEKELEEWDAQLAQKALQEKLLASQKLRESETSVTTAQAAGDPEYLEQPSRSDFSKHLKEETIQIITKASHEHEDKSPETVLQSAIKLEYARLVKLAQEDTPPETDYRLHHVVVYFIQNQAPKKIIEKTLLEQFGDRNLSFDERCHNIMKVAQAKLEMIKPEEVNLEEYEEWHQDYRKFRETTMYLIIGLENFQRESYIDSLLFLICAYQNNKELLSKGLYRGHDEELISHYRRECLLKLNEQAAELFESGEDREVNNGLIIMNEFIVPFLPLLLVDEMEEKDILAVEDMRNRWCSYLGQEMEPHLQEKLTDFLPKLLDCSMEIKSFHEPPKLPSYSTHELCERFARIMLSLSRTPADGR
Procedure, shortened: as §1

USP28 = target: T4, USP28 (UniProt Q96RU2)
T4 sequence (whole entry): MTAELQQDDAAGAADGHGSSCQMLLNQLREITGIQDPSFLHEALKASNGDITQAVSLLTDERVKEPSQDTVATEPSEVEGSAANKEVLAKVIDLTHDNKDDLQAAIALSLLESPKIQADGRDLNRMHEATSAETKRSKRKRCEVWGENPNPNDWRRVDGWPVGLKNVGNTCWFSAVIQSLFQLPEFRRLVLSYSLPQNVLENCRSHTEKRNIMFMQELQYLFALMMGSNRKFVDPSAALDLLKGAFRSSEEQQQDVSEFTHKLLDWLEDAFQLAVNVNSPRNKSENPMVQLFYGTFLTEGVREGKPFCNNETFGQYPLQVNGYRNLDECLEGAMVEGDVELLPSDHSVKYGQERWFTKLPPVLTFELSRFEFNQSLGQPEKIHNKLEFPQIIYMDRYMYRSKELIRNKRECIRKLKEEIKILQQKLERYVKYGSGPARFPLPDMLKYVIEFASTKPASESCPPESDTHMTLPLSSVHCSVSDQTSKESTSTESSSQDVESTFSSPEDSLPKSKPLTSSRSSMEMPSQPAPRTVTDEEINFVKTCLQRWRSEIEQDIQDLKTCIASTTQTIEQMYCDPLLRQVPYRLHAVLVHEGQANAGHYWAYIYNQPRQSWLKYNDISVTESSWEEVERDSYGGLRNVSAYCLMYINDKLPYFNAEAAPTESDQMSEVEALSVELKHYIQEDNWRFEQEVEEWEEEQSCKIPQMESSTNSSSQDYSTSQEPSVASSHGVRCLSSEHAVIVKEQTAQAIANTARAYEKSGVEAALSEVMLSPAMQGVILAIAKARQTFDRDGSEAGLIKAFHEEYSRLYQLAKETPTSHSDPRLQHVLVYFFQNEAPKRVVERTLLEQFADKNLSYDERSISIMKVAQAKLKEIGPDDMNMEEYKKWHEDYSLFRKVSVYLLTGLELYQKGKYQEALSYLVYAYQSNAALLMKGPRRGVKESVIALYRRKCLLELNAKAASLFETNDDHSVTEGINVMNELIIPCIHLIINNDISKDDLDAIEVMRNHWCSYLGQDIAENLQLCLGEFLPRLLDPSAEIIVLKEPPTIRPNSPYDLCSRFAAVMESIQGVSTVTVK
Procedure, shortened: as §1

USP24, sequence (Q9UPU5 whole entry): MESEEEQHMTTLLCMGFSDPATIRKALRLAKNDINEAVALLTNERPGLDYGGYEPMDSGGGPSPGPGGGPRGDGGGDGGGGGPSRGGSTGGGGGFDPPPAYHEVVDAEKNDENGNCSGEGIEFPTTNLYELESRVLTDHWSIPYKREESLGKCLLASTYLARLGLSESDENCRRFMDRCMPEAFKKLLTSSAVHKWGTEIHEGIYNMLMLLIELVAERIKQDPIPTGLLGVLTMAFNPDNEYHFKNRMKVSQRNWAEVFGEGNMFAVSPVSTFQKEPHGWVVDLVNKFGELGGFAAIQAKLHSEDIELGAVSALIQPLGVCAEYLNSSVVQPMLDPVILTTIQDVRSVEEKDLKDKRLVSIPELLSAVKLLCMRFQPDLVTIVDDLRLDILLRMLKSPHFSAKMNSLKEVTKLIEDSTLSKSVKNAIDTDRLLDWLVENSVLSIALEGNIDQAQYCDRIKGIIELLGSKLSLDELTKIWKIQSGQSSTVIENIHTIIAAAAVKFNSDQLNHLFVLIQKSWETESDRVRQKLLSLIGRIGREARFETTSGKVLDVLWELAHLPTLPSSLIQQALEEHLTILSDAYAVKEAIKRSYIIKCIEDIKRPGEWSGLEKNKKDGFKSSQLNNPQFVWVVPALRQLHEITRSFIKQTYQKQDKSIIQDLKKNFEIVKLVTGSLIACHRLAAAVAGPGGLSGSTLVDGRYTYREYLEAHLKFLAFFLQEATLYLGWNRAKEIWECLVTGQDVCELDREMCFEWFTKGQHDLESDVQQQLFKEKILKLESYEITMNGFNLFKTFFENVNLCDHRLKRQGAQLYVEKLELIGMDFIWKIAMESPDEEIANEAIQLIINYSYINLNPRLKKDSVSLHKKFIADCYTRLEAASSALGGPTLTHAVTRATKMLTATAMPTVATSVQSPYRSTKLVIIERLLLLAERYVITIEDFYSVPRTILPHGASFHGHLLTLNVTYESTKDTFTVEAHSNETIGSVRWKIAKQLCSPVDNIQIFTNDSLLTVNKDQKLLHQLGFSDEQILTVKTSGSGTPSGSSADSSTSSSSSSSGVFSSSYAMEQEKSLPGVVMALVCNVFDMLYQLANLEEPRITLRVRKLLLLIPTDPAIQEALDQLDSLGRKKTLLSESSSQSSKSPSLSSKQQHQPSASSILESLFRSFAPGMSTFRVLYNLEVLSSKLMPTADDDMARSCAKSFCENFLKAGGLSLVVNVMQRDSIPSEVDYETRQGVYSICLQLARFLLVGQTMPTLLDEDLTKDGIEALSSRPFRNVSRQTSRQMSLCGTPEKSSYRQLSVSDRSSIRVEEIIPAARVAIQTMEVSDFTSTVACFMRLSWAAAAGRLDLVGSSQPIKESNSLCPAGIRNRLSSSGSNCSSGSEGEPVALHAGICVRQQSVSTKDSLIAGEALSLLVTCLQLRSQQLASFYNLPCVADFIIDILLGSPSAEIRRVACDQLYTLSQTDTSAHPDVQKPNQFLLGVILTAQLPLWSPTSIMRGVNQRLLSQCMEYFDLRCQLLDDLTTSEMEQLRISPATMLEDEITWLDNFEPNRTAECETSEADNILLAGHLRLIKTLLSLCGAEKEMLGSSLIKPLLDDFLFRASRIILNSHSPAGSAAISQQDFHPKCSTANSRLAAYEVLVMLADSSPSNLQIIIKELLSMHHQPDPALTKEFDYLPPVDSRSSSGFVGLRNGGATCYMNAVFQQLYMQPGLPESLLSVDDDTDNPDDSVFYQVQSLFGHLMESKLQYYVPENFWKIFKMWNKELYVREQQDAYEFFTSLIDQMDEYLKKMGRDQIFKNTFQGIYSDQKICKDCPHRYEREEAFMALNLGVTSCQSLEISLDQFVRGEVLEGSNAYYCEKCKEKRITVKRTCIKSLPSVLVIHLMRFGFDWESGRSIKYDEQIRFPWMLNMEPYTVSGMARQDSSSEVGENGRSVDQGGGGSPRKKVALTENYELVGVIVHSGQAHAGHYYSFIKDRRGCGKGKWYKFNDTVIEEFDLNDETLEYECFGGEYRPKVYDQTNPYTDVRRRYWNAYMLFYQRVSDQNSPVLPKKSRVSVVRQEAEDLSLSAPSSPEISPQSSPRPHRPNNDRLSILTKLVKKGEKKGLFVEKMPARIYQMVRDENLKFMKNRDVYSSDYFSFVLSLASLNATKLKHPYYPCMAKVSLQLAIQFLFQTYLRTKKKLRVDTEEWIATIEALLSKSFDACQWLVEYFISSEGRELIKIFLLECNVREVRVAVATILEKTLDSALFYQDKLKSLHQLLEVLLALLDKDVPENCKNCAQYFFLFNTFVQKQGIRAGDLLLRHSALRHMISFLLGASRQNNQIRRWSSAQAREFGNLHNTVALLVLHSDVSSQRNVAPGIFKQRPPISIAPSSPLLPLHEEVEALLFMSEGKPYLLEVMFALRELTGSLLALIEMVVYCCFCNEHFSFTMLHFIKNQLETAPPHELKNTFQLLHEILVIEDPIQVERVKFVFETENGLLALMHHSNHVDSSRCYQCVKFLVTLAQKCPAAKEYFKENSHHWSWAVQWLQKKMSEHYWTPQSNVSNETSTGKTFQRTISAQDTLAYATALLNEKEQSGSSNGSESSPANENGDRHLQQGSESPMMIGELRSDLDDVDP

Structure (SMILES): O=C(CCl)N1CC=C(c2c[nH]c3ccccc23)CC1
- log2 ratio of Biotin-Ahx-Ub-VS probe labelling (USP19): -1.72 (active)
- log2 ratio of Biotin-Ahx-Ub-VS probe labelling (USP22): -0.57
- log2 ratio of Biotin-Ahx-Ub-VS probe labelling (USP24): -1.48 (active)
- log2 ratio of Biotin-Ahx-Ub-VS probe labelling (USP25): -0.457
- log2 ratio of Biotin-Ahx-Ub-VS probe labelling (USP28): -1.1 (active)
